Results on eight compounds are retold here after PubChem BioAssay (NCI).

The structures appear in SMILES notation. The panel holds about 83,000 compounds, 20% with a hit somewhere; the sample as a whole holds those more often.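 For each line, cells grew in 96-well plates with the test compound present at a single concentration for 48 hours.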 Values without a mark were called inactive. Calls of active or inactive are those of the source. The calls were made as follows: active = growth percent below 10; inactive = the rest.

Some test systems named below: NCI-H23 lung; NCI-H226 lung; NCI-H322M lung; HOP-62 NSCLC; NCI-H460 lung; HOP-92 NSCLC; NCI-H522 lung; A549/ATCC NSCLC; 786-0 renal; DU-145 prostate; K-562 leukemia; MALME-3M melanoma; MDA-MB-231 breast; RXF 393 renal; SF-268 CNS; SF-295 CNS; SF-539 CNS; UACC-257 melanoma; M14 melanoma; COLO 205 colon.
Common to all, as to assay: NCI-60 one-dose screen, 48 h (100 = growth as untreated, 0 = no growth, -100 = all killed)
Common to all, as to details: 10 µM unless noted

For the compound `C=CCn1c(SCC(=O)Nc2ccc(/C(C)=N\O)cc2)nnc1-c1cc(-c2ccc(OC)cc2)nc2ccccc12`, the growth was 33.7% with NCI-H23 lung; 41.2% in the assay on NCI-H226 lung; 31.9% with NCI-H322M lung; 38.5% in the assay on HOP-62 NSCLC; 27.8% in the assay on NCI-H460 lung; 45.9% in the assay on HOP-92 NSCLC. The growth in the assay on NCI-H522 lung is 18.7%; in the assay with A549/ATCC NSCLC, 20.1%; with 786-0 renal it was 32.8%; in the assay on DU-145 prostate, 60.6%; with K-562 leukemia, 19.1%; with MALME-3M melanoma it was 66.4%. The growth in the assay with MDA-MB-231 breast is 33.7%; with RXF 393 renal, 42.2%; in the assay with SF-268 CNS it was 51.5%; in the assay on SF-295 CNS it was 19.8%; in the assay with SF-539 CNS, 20.2%; in the assay on UACC-257 melanoma, 44.1%. The growth with M14 melanoma is 36.3%.
Consider `O=C(NNC(=O)c1ccc([N+](=O)[O-])cc1)c1ccc([N+](=O)[O-])cc1`, for which the growth is 94.8% in the assay on NCI-H23 lung; 99.3% in the assay with NCI-H226 lung; 120% in the assay on NCI-H322M lung; 90.8% in the assay on HOP-62 NSCLC; 105% with NCI-H460 lung; 106% with HOP-92 NSCLC. The growth in the assay on NCI-H522 lung was 84%; in the assay with A549/ATCC NSCLC, 99.3%; in the assay with 786-0 renal it was 95%; in the assay with DU-145 prostate, 113%; with K-562 leukemia, 93.6%; in the assay on MALME-3M melanoma it was 112%. Further, the growth in the assay with MDA-MB-231 breast was 117%; in the assay with RXF 393 renal, 111%; with SF-268 CNS, 101%; in the assay on SF-295 CNS it was 94.2%; with SF-539 CNS, 91.4%; in the assay on UACC-257 melanoma it was 111%. Also, in the assay on M14 melanoma, the growth was 95.4%.
With `O=C(Nc1ccc(-n2cc(-c3ccncc3)c(-c3ccc(O)c(Cl)c3)n2)cc1)Nc1cc(C(F)(F)F)cc(C(F)(F)F)c1`, the growth was 47.5% in the assay with NCI-H23 lung; 87.8% in the assay on NCI-H226 lung; 51.5% in the assay with NCI-H322M lung; 71.5% with HOP-62 NSCLC; 49.3% with NCI-H460 lung; 2.56% (active) in the assay with HOP-92 NSCLC. The growth was 79.5% with NCI-H522 lung; 53.6% in the assay on A549/ATCC NSCLC; 50.5% with 786-0 renal; 80.6% with DU-145 prostate; 57.6% in the assay with K-562 leukemia; 92.1% with MALME-3M melanoma. The growth is 78.3% with MDA-MB-231 breast; 27% in the assay on RXF 393 renal; 70.8% in the assay with SF-268 CNS; 19.6% with SF-295 CNS; 62.4% with SF-539 CNS; 90.3% in the assay on UACC-257 melanoma. The growth in the assay on M14 melanoma is 55.6%.
Take `CCc1c(C)c2cc3c(c(C)c2oc1=O)OCC(=O)N3`: the growth with NCI-H23 lung is 63.5%; with NCI-H226 lung, 52.4%; with NCI-H322M lung, 60.7%; with HOP-62 NSCLC it was 73.5%; in the assay on NCI-H460 lung it was 43.2%; in the assay on HOP-92 NSCLC, 50.7%. Besides, the growth in the assay on NCI-H522 lung is 58.2%; in the assay with A549/ATCC NSCLC it was 47%; with 786-0 renal, 48.2%; in the assay on DU-145 prostate, 72.5%; with K-562 leukemia, 82.5%; with MALME-3M melanoma, 79%. In addition, the growth with MDA-MB-231 breast is 65.6%; with RXF 393 renal, 68%; with SF-268 CNS, 68.3%; in the assay with SF-295 CNS, 71.7%; in the assay with SF-539 CNS it was 67.8%; in the assay with UACC-257 melanoma it was 84.3%. Further, the growth in the assay with M14 melanoma was 88.8%.
On to `O=C(NCCNc1nccc(-c2c(-c3cccc(O)c3)nc3sccn23)n1)Nc1cc(C(F)(F)F)cc(C(F)(F)F)c1`, for which the growth in the assay on NCI-H23 lung is 90.9%; with NCI-H226 lung, 101%; in the assay with NCI-H322M lung, 87%; with HOP-62 NSCLC, 118%; in the assay with NCI-H460 lung it was 51.8%; in the assay with HOP-92 NSCLC, 74.4%. In addition, the growth with NCI-H522 lung is 69.5%; in the assay with A549/ATCC NSCLC, 57.7%; in the assay on 786-0 renal, 82%; in the assay on DU-145 prostate, 97.1%; in the assay with K-562 leukemia, 72.7%; in the assay on MALME-3M melanoma, 60.5%. Further, the growth with MDA-MB-231 breast was 41.4%; in the assay with RXF 393 renal, 41.4%; in the assay with SF-268 CNS, 69.4%; in the assay on SF-295 CNS it was 66.7%; in the assay with SF-539 CNS it was 96.5%; in the assay on UACC-257 melanoma it was 57%. For the same compound, the growth in the assay on M14 melanoma is 21.4%.
With `Cc1ccc(=O)n(-c2ccc(Br)cc2F)c1`, the growth in the assay on NCI-H23 lung was 98.4%; in the assay with NCI-H226 lung it was 85.4%; in the assay with NCI-H322M lung, 102%; in the assay with HOP-62 NSCLC, 94%; in the assay on NCI-H460 lung, 110%; with HOP-92 NSCLC it was 77.3%. The growth in the assay with NCI-H522 lung is 104%; with A549/ATCC NSCLC it was 98.7%; in the assay with 786-0 renal it was 99.5%; in the assay on DU-145 prostate it was 109%; in the assay on K-562 leukemia it was 99.4%; in the assay on MALME-3M melanoma, 101%. Also, the growth is 103% with MDA-MB-231 breast; 103% in the assay on RXF 393 renal; 104% in the assay with SF-268 CNS; 100% in the assay with SF-295 CNS; 98.9% in the assay on SF-539 CNS; 102% with UACC-257 melanoma. For the same compound, in the assay on M14 melanoma, the growth was 97.4%.
In the case of `CC(=O)c1cc2c(c(O)c1C)C(=O)C(=O)c1c(O)cccc1-2`, the growth is -15.3% (active) with NCI-H23 lung; -69.7% (active) in the assay with NCI-H226 lung; -83.6% (active) in the assay with NCI-H322M lung; -78.5% (active) with HOP-62 NSCLC; -57.6% (active) with NCI-H460 lung; -43.9% (active) in the assay with HOP-92 NSCLC. Besides, the growth in the assay on NCI-H522 lung was -62.4% (active); in the assay on A549/ATCC NSCLC, -66.8% (active); in the assay on 786-0 renal, -78.6% (active); in the assay on COLO 205 colon, -75.4% (active); with DU-145 prostate it was -94.8% (active); in the assay on MALME-3M melanoma, -83.1% (active). Further, the growth is -79.3% (active) with MDA-MB-231 breast; -90.2% (active) in the assay on RXF 393 renal; -45.8% (active) with SF-268 CNS; -82.5% (active) with SF-295 CNS; -98.3% (active) in the assay with SF-539 CNS; -95.7% (active) in the assay with UACC-257 melanoma. Further, the growth in the assay with M14 melanoma was -87.7% (active).
Turning to `COc1cc(C(=O)N2CCN(C(=O)c3cc(OC)c(OCc4ccccc4)cc3N)CC2)c(N)cc1OCc1ccccc1`, the growth in the assay with NCI-H23 lung was 86.8%; in the assay with NCI-H226 lung, 122%; in the assay on NCI-H322M lung, 99.3%; in the assay on HOP-62 NSCLC, 108%; in the assay on NCI-H460 lung, 115%; with HOP-92 NSCLC it was 86.1%. Further, the growth in the assay on NCI-H522 lung was 103%; in the assay with A549/ATCC NSCLC, 107%; with 786-0 renal it was 104%; with DU-145 prostate, 111%; in the assay with K-562 leukemia, 7.24% (active); in the assay on MALME-3M melanoma, 91.1%. Further, the growth is 94.7% in the assay on MDA-MB-231 breast; 98.6% with RXF 393 renal; 108% in the assay with SF-268 CNS; 102% with SF-295 CNS; 104% in the assay with SF-539 CNS; 98.5% in the assay with UACC-257 melanoma.
